# PubChem BioAssay (EPA / NIEHS)
# Inconclusive results are not listed. Where a structure was tested more than once in an assay, its records may differ in their call. Activity calls are given as the source filed them. The calls were made as follows, unless noted: active = hit-call score of the fitted dose curve at least 0.9, where 1 is the maximum; inactive = score below 0.9.
# How the values were obtained:
# [1] = ATG_TCF_b_cat_CIS: Attagene CIS-FACTORIAL HepG2 Assay for human T-Cell-Factor with beta-catenin (TCF/b-cat) (AID 2282965); settings: HepG2 TCF/beta-catenin cis-reporter transcription, actives raise or lower the signal
# Procedure, shortened: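 HepG2 cells transiently transfected with cis-promoter-driven multiplexed reporter units; reporter mRNA measured 24 h after dosing by RT-PCR, FAM labelling, HpaI digestion and capillary electrophoresis. Bidirectional fitting relative to DMSO baseline.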
# [2] = ATG_TAL_CIS: Attagene CIS-FACTORIAL HepG2 Assay for human TAL Basal Promoter (AID 2282966); settings: HepG2 Attagene cis-factorial TAL promoter reporter; actives raise or lower the signal;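 also: background control endpoint measuring basal TAL promoter reporter mRNA not a specific factor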
# Procedure, shortened: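 HepG2 cells were transiently transfected with promoter-driven multiplexed reporter units and dosed for 24 h. Reporter mRNA was measured by RT-PCR with capillary electrophoresis fluorescence; bidirectional fits used DMSO as baseline, serving as a background control.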
# [3] = ATG_TGFb_CIS: Attagene CIS-FACTORIAL HepG2 Assay for human Transforming Growth Factor (TGF) (AID 2282967); settings: HepG2 Attagene CIS TGFb reporter, mRNA transcription; actives raise or lower the signal
# Procedure, shortened: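 Transient MRTU transfection of HepG2 (FuGene 6). Dose 24 h. TriZol RNA, oligo(dT) RT, PCR, 6-FAM primer extension, HpaI cut, CE. Bidirectional fit, DMSO = baseline.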
# [4] = ATG_VDRE_CIS: Attagene CIS-FACTORIAL HepG2 Assay for human Vitamin D Receptor Element (VDRE) (AID 2282968); settings: HepG2 VDRE cis-reporter transcription, actives raise or lower the signal
# Procedure, shortened: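 Transiently transfected HepG2 cells carrying cis-regulated reporter transcription units were exposed for 24 h. Reporter mRNA was measured by RT-PCR with fluorescent labelling and capillary electrophoresis, and fitted in both directions against DMSO.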
# [5] = target: Nuclear receptor subfamily 1 group I member 3 (Homo sapiens) (UniProt Q14994); experiment: ATG_CAR_TRANS: Attagene TRANS-FACTORIAL HepG2 Assay for human Constitutive Androstane Receptor (CAR) (AID 2282969; active = hit-call score of the fitted dose curve at least 0.9, where 1 is the maximum;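 also: activators raise reporter mRNA above DMSO so AC50 marks induction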); settings: HepG2 Attagene TRANS-FACTORIAL CAR reporter
# Nuclear receptor subfamily 1 group I member 3 (Homo sapiens), sequence (Q14994 whole entry, looked up, the tested form may be a part): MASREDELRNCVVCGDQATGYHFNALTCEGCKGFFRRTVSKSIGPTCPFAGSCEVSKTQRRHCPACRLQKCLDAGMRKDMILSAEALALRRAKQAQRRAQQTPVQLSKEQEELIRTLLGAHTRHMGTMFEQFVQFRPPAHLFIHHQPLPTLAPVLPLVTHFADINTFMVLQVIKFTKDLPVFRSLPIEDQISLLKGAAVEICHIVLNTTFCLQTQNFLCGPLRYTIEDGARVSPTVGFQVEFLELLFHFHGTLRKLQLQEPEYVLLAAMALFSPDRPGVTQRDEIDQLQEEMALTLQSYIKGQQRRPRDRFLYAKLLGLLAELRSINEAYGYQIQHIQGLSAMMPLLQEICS
# Procedure, shortened: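 HepG2 cells transiently transfected with GAL4-UAS reporter units; TRANS format reads activity of exogenous chimeric NR-Gal4 protein. After 24 h dosing, reporter mRNA quantified by RT-PCR, 6-FAM labelling and capillary electrophoresis; gain of signal fitted against DMSO.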
# [6] = target: Estrogen receptor (Homo sapiens) (UniProt P03372); experiment: ATG_ERa_TRANS: Attagene TRANS-FACTORIAL HepG2 Assay for human Estrogen Receptor alpha (ERa) (AID 2282970; active = hit-call score of the fitted dose curve at least 0.9, where 1 is the maximum); settings: HepG2 Attagene TRANS ERa GAL4 reporter, mRNA
# Estrogen receptor (Homo sapiens), sequence (P03372 whole entry, looked up, the tested form may be a part): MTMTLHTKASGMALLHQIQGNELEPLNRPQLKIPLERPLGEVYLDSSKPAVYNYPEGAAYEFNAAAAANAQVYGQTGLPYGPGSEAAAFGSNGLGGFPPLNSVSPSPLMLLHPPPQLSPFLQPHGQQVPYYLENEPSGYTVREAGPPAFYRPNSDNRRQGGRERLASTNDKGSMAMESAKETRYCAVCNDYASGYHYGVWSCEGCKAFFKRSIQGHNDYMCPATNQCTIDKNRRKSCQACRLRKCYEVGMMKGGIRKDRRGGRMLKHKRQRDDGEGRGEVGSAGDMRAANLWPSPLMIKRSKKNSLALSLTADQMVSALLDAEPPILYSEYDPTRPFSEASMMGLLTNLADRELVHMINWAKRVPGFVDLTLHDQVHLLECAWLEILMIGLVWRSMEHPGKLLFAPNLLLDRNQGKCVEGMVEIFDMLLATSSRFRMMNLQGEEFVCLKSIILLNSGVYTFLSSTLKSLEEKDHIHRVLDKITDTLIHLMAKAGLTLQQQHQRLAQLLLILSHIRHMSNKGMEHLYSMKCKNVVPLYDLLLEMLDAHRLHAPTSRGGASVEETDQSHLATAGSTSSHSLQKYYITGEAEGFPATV
# Procedure, shortened: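 HepG2 cells transiently transfected with multiplexed GAL4-UAS reporter units; ERa activity read via exogenous chimeric NR-Gal4 protein. After 24 hour compound exposure, reporter mRNA measured by RT-PCR with 6-FAM labelling and capillary electrophoresis; gain-of-signal fitted relative to DMSO.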
# [7] = target: Steroid hormone receptor ERR1 (Homo sapiens) (UniProt P11474); experiment: ATG_ERRa_TRANS: Attagene TRANS-FACTORIAL HepG2 Assay for human Estrogen-Related Receptor alpha (ERRa) (AID 2282971; active = hit-call score of the fitted dose curve at least 0.9, where 1 is the maximum); settings: HepG2 Attagene TRANS reporter, ERRa transactivation
# Steroid hormone receptor ERR1 (Homo sapiens), sequence (P11474 whole entry, looked up, the tested form may be a part): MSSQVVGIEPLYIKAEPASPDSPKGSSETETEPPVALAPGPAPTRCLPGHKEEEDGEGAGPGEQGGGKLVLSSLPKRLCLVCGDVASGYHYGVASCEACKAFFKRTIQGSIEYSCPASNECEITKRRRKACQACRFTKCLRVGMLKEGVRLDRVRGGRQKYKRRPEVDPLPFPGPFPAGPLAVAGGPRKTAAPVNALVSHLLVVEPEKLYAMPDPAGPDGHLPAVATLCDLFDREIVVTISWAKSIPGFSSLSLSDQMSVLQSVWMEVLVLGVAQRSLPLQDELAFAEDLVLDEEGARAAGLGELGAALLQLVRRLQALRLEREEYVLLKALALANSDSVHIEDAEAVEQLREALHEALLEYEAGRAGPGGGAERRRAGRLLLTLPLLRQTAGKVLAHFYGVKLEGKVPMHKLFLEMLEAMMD
# Procedure, shortened: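 HepG2 cells transiently transfected with multiplexed GAL4-UAS reporter units reading chimeric ERRa-Gal4 activity; 24 h compound exposure. Reporter mRNA measured by RT-PCR, 6-FAM labelling, HpaI digest and capillary electrophoresis; gain of signal fitted versus DMSO baseline.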
# [8] = target: X-box-binding protein 1 (Homo sapiens) (UniProt P17861); experiment: ATG_Xbp1_CIS: Attagene CIS-FACTORIAL HepG2 Assay for human X-box Binding Protein 1 (XBP1) (AID 2282972); settings: HepG2 XBP1 cis-element reporter, Attagene multiplex; actives raise or lower the signal
# X-box-binding protein 1 (Homo sapiens), sequence (P17861 whole entry, looked up): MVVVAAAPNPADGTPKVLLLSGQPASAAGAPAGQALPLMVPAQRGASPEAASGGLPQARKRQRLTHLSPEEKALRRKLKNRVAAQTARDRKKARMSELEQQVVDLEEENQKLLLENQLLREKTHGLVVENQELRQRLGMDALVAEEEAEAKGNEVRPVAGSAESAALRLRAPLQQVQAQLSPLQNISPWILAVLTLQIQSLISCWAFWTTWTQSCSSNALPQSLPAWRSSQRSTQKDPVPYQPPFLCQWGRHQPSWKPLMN
# Procedure, shortened: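 After a 24-hour chemical exposure of HepG2 cells carrying cis-regulated reporters, reporter mRNA levels are assessed. Quantification uses RT-PCR, 6-FAM labelling and capillary electrophoresis. Gain- or loss-of-signal is fitted against DMSO.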
# [9] = ATG_M_19_TRANS: Attagene TRANS-FACTORIAL HepG2 Assay for M19 Transcription Factor (Internal Marker) (AID 2282974; active = hit-call score of the fitted dose curve at least 0.9, where 1 is the maximum); settings: HepG2 Attagene TRANS-FACTORIAL M19 internal marker reporter
# Procedure, shortened: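 Measured here: internal-marker reporter transcript from HepG2 cells transfected with MRTUs, harvested at 24 h. cDNA PCR products were 6-FAM labelled by primer extension, cut with HpaI for 2 h at 37 C, and resolved by CE.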
# [10] = target: Androgen receptor (Homo sapiens) (UniProt P10275); experiment: ATG_AR_TRANS: Attagene TRANS-FACTORIAL HepG2 Assay for human Androgen Receptor (AR) (AID 2282973; active = hit-call score of the fitted dose curve at least 0.9, where 1 is the maximum); settings: HepG2 Attagene TRANS-FACTORIAL AR reporter transcription
# Androgen receptor (Homo sapiens), sequence (P10275 whole entry, looked up, the tested form may be a part): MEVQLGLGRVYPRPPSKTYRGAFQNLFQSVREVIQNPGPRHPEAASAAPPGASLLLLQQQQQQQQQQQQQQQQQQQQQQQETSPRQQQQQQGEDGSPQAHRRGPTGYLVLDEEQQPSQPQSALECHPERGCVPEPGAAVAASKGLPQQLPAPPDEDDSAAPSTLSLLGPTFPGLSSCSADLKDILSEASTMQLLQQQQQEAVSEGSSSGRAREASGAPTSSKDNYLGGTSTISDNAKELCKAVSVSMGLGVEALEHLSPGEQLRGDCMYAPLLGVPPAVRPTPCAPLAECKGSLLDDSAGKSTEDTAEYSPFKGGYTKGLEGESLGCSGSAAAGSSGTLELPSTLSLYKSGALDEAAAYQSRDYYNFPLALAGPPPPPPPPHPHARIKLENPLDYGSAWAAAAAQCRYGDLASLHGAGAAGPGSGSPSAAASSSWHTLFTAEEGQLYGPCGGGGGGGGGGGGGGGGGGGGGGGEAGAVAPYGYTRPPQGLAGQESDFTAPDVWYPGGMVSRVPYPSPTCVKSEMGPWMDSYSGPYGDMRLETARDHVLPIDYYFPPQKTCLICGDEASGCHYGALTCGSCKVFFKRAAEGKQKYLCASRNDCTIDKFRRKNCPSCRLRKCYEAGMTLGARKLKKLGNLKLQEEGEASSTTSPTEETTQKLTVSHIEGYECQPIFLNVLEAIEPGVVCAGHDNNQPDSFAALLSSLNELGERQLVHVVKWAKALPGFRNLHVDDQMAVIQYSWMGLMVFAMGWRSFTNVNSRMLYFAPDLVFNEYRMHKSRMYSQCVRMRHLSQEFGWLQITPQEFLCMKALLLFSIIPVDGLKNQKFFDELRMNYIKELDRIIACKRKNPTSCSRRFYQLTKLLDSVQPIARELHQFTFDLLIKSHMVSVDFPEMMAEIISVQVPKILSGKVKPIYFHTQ
# Procedure, shortened: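 HepG2 cells transiently transfected with multiplexed GAL4-UAS reporter units and chimeric NR-Gal4 fusion; 24 h compound exposure. Reporter mRNA measured by RT-PCR, 6-FAM labelling, HpaI digestion and capillary electrophoresis; gain-of-signal fitted relative to DMSO baseline.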
Structure (SMILES),outcome [1],outcome [2],outcome [3],AC50 [4],outcome [5],outcome [6],outcome [7],outcome [8],outcome [9],outcome [4],AC50 [8],AC50 [3],outcome [10],AC50 [6]
CC1(C)C(C=C(Cl)Cl)C1C(=O)OC(C#N)c1ccc(F)c(Oc2ccccc2)c1 (configuration not stated),inactive,inactive,inactive,8.85 µM (active),inactive,inactive,inactive,inactive,inactive,–,–,–,–,–
CCC(C)(NC(=O)c1cc(Cl)c(C)c(Cl)c1)C(=O)CCl (configuration not stated),inactive,inactive,inactive,–,inactive,inactive,inactive,inactive,inactive,–,–,–,–,–
CCS(=O)(=O)c1cccnc1S(=O)(=O)NC(=O)Nc1nc(OC)cc(OC)n1,inactive,inactive,inactive,–,inactive,–,inactive,inactive,–,inactive,–,–,–,–
CCc1ccc(C(=O)NN(C(=O)c2cc(C)cc(C)c2)C(C)(C)C)cc1,inactive,inactive,inactive,9.51 µM (active),–,inactive,inactive,inactive,–,–,–,–,–,–
COP(=S)(OC)Oc1ccc([N+](=O)[O-])cc1,inactive,inactive,inactive,–,inactive,inactive,–,inactive,inactive,inactive,–,–,–,–
CCC(C)(C)C(=O)OC1=C(c2ccc(Cl)cc2Cl)C(=O)OC12CCCCC2,inactive,inactive,inactive,–,–,–,inactive,inactive,inactive,inactive,–,–,–,–
CN1CSC(=S)N(C)C1,inactive,inactive,inactive,78.3 µM (active),inactive,–,inactive,–,–,–,50 µM (active),–,–,–
CC(C)OC(=O)Nc1cccc(Cl)c1,inactive,inactive,inactive,50 µM (active),–,inactive,inactive,inactive,–,–,–,–,–,–
O=C(O)COc1ccc(Cl)cc1Cl,inactive,inactive,inactive,–,–,–,–,inactive,inactive,inactive,–,–,–,–
Cc1[nH]c(=O)n(C(C)(C)C)c(=O)c1Cl,inactive,inactive,–,–,inactive,inactive,–,–,inactive,–,27.4 µM (active),28.7 µM (active),inactive,–
CC(C)(C)C(O)C(Oc1ccc(Cl)cc1)n1cncn1 (configuration not stated),inactive,inactive,inactive,–,inactive,–,–,inactive,inactive,inactive,–,–,–,–
O=C(O)CCCOc1ccc(Cl)cc1Cl,inactive,inactive,inactive,–,inactive,–,–,inactive,inactive,inactive,–,–,inactive,–
CCCN(CCOc1c(Cl)cc(Cl)cc1Cl)C(=O)n1ccnc1,inactive,inactive,inactive,–,inactive,–,inactive,inactive,inactive,–,19.5 µM (active),–,–,–
COC(=O)c1ccccc1S(=O)(=O)NC(=O)Nc1nc(C)nc(OC)n1,inactive,inactive,inactive,–,–,–,–,inactive,inactive,inactive,–,–,–,–
O=C1c2ccccc2C(=O)N1SC(Cl)(Cl)Cl,inactive,inactive,inactive,–,inactive,inactive,–,inactive,inactive,inactive,–,–,–,–
CCC(C)Nc1c([N+](=O)[O-])cc(C(C)(C)C)cc1[N+](=O)[O-] (configuration not stated),inactive,inactive,inactive,19.2 µM (active),–,–,–,inactive,inactive,–,–,–,–,12.4 µM (active)
CC(C)N(C(=O)COc1nnc(C(F)(F)F)s1)c1ccc(F)cc1,inactive,inactive,inactive,–,–,inactive,–,–,inactive,–,29.7 µM (active),–,–,–
COC(=O)c1ccccc1S(=O)(=O)NC(=O)N(C)c1nc(C)nc(OC)n1,inactive,inactive,inactive,–,inactive,–,–,inactive,–,–,–,–,–,–
COP(=O)(OC)OC=C(Cl)Cl,inactive,inactive,inactive,–,–,inactive,–,–,–,–,25.1 µM (active),–,–,–
Clc1ccccc1-c1nnc(-c2ccccc2Cl)nn1,inactive,inactive,inactive,–,inactive,inactive,–,inactive,inactive,inactive,–,–,–,–
CC(C)(C)C(O)/C(=C\c1ccc(Cl)cc1Cl)n1cncn1 (configuration not stated),inactive,inactive,inactive,–,inactive,inactive,–,inactive,inactive,inactive,–,–,–,–
CCOc1nc(NC)nc(NC(=O)NS(=O)(=O)c2ccccc2C(=O)OC)n1,inactive,inactive,inactive,–,inactive,–,inactive,inactive,inactive,inactive,–,–,–,–
CC1(c2ccc(Oc3ccccc3)cc2)OC(=O)N(Nc2ccccc2)C1=O (configuration not stated),inactive,inactive,inactive,2.16 µM (active),–,inactive,inactive,inactive,inactive,–,–,–,–,–
N#Cc1c(Cl)c(Cl)c(Cl)c(C#N)c1Cl,inactive,inactive,inactive,0.267 µM (active),inactive,inactive,–,inactive,inactive,–,–,–,–,–
[2H]C1([2H])[n+]2ccccc2-c2cccc[n+]2C1([2H])[2H],inactive,inactive,inactive,–,–,–,–,inactive,inactive,inactive,–,–,–,–
O=C(NC(=O)c1c(F)cccc1F)Nc1ccc(OC(F)(F)C(F)OC(F)(F)F)c(Cl)c1 (configuration not stated),inactive,inactive,inactive,–,–,inactive,–,inactive,–,inactive,–,–,–,–
CCN(CC)C(=O)SCc1ccc(Cl)cc1,inactive,inactive,inactive,24.8 µM (active),–,–,inactive,inactive,inactive,–,–,–,–,32.4 µM (active)
CC[C@H](C)[C@H]1O[C@]2(C=C[C@@H]1C)C[C@@H]1C[C@@H](C/C=C(\C)[C@@H](O[C@H]3C[C@H](OC)[C@@H](O[C@H]4C[C@H](OC)[C@@H](O)[C@H](C)O4)[C@H](C)O3)[C@@H](C)/C=C/C=C3\CO[C@@H]4[C@H](O)C(C)=C[C@@H](C(=O)O1)[C@]34O)O2 (tested in a mixture with another compound),inactive,inactive,inactive,–,–,inactive,inactive,inactive,inactive,inactive,–,–,–,–
